In PubChem BioAssay (NCATS):
Records with an inconclusive call do not appear. Entries that show only a call come without a potency. The source made the active and inactive calls. Calls follow the shape of the dose curve; as a rule, active = well fitted inhibition curve with a large enough effect; inconclusive = small, poorly fitted or top-dose-only effect; inactive = no such curve, though single readings can be large or run the other way.
Potency is read from the fitted curve at half-maximal effect.

These molecules were tested against Cytochrome P450 3A7 (Homo sapiens) (UniProt P24462) (assay: Cytochrome P450 family 3 subfamily A member 7 (CYP3A7) small molecule antagonists: luciferase biochemical qHTS assay (AID 1963596; also: nearly all actives have a fitted effect of over 40% in size)). Settings: P450-Glo CYP3A7 enzyme luminescence, 1 h; series mostly up to 57.4 µM.
Chain of Cytochrome P450 3A7 (Homo sapiens) (P24462 whole entry, looked up): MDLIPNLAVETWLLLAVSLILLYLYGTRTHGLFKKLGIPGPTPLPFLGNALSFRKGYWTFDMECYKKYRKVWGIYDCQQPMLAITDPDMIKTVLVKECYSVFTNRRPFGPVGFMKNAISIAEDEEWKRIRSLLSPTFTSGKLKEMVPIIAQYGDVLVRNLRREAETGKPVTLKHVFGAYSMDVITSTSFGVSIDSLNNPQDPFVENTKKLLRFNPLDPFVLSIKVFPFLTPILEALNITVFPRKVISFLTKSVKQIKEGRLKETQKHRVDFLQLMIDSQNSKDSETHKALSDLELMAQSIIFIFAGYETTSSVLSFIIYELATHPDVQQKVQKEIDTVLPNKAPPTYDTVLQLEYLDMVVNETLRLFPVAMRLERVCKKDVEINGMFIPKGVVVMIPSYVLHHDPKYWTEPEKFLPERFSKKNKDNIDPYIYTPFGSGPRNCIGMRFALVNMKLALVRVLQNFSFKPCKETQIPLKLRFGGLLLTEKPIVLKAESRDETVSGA
Text: National Center for Advancing Translational Sciences [NCATS] Assay Overview: Cytochrome P450 (CYP) enzymes are membrane-bound hemeproteins that play a key role in metabolism of drugs and xenobiotics. The CYP3A subfamily is the most abundant, representing 30% of the total adult hepatic CYP content, whereas CYP3A7 is found predominantly in human fetal liver and accounts up to 50% of the total fetal hepatic CYP content. Testing the effect of chemicals on CYP isozymes is useful to minimize the adverse drug reactions and toxicities in the drug development process. Chemicals were tested for their effect on CYP enzyme activities by using P450-Glo (TM) screening systems (Promega Corporation, Madison, WI). These systems provide a luminescent method containing proluciferin substrates and are converted to luciferin products by CYP isozymes. The luciferin products formed are detected with a luciferin detection reagent, and the amount of light produced is proportional to CYP activity. P450-Glo (TM) CYP3A7 screening system (Catalog. No. V8812) was used to detect the compounds that interfere with CYP3A7 activity. The positive control compound used for CYP3A7 assay is ketoconazole (Sigma-Aldrich, St. Louis, MO).
Assay Protocol Summary: Two ul of enzyme-substrate mix was dispensed into medium binding white/solid 1536-well plates (Greiner Bio-One North America Inc., Monroe, NC) using a Flying Reagent Dispenser (FRD, Aurora Discovery, San Diego, CA). Compounds dissolved in DMSO, and positive control (ketoconazole) were transferred to the assay plates at 23 nl using a Pintool station (Wako, San Diego, CA). The assay plates were incubated at room temperature for 10 min. Then 2 ul of NADPH regeneration solution was added to each well of the assay plates using an FRD and incubated at room temperature for 1 h. The reaction was stopped by adding 4 ul of detection reagent using an FRD and after 20 min incubation at room temperature the luminescence signal was measured using a ViewLux plate reader (Perkin Elmer, Shelton, CT). Data were expressed as relative luminescence units.
With `NCC(O)c1cccc(O)c1` (stereo not given) the Potency was “inactive”.
In the case of `O=C(N1CCCCC1Cc1ccccc1)n1cc(-c2ccc(-c3ccccc3)cc2)nn1` (stereo not given), the Potency is reported as “inactive”.
For `CC(C)NCC(O)c1ccc([N+](=O)[O-])cc1` (stereo not given), the Potency was “inactive”.
In the case of `COc1ccc2c3c1O[C@H]1[C@H](O)CC[C@H]4[C@@H](C2)N(C)CC[C@@]341`, the Potency is reported as “inactive”.
`NC1(c2ccccc2)CCCCC1` was tested, and the Potency was “inactive”.
With `O=C(O)CCCOc1ccc(Cl)cc1Cl` the Potency was “inactive”.
With `CCCCn1cc(C(=O)c2cccc3ccccc23)c2ccccc21` the Potency was “inactive”.
For `CC1NCCOC1c1ccccc1` (stereo not given), the Potency was “inactive”.
In the case of `CCN1CCN(C(c2ccc(Cl)cc2)c2ccc(Cl)cc2)CC1`, the Potency is reported as “inactive”.
`C[C@H]1O[C@@H](O[C@H]2[C@@H](O)C[C@H](O[C@H]3[C@@H](O)C[C@H](O[C@H]4CC[C@@]5(C)[C@H](CC[C@@H]6[C@@H]5CC[C@]5(C)[C@@H](C7=CC(=O)OC7)CC[C@]65O)C4)O[C@@H]3C)O[C@@H]2C)C[C@H](O)[C@@H]1O` was tested, and the Potency was “inactive”.
`CC(C)[C@@H](CN1CC[C@@](C)(c2cccc(O)c2)[C@@H](C)C1)NC(=O)[C@H]1Cc2ccc(O)cc2CN1` was tested, and the Potency was “inactive”.
In the case of `O=C1CN=C(c2ccccc2)c2cc([N+](=O)[O-])ccc2N1`, the Potency is reported as “inactive”.
`ClCCN1CCCC1` was tested, and the Potency was “inactive”.
`C[C@@H]1CN(C2CCC(C#N)(c3ccc(F)cc3)CC2)CC[C@]1(C(=O)O)c1ccccc1` (stereo not given in full) was tested, and the Potency was “inactive”.
In the case of `CCOCCOC(C)=O`, the Potency is reported as “inactive”.
`CC(C)(C)NC[C@H](O)c1ccc(O)cc1Cl` was tested, and the Potency was “inactive”.
In the case of `CC(C)N(CCNC(=O)CN1CCCC1=O)C(C)C`, the Potency is reported as “inactive”.
For `C[C@@H](C1CC[C@@]2(O)C3=CC(=O)[C@@H]4C[C@@H](O)[C@@H](O)C[C@]4(C)[C@H]3CC[C@]12C)[C@H](O)CCC(C)(C)O` (stereo not given in full), the Potency was “inactive”.
`CCS(=O)(=O)C(C)(C)S(=O)(=O)CC` was tested, and the Potency was “inactive”.
`CC(Cc1ccccc1)NCCCCl` (stereo not given) was tested, and the Potency was “inactive”.
`ClCc1cccc(Cl)c1` was tested, and the Potency was “inactive”.
With `C#C[C@]1(O)CC[C@H]2[C@@H]3CCC4=CC(=O)CCC4=C3C=C[C@@]21CC` the Potency was “inactive”.
With `NC(=O)c1cc([N+](=O)[O-])cc([N+](=O)[O-])c1` the Potency was 11 µM (active).
For `N#CC(O[C@@H]1O[C@H](CO[C@@H]2O[C@H](CO)[C@@H](O)[C@H](O)[C@H]2O)[C@@H](O)[C@H](O)[C@H]1O)c1ccccc1` (stereo not given in full), the Potency was “inactive”.
For `CC(C)NCC(O)c1ccccc1Cl` (stereo not given), the Potency was “inactive”.
In the case of `COP(=O)(OC)OC=C(Cl)Cl`, the Potency is reported as “inactive”.
For `C[C@@H](CN1CCC(n2c(=O)[nH]c3cc(Br)ccc32)CC1)NC(=O)[C@@H]1C[C@H]1c1ccccc1`, the Potency was “inactive”.
With `C#CC(C)(O)CC` (stereo not given) the Potency was “inactive”.
With `CC(=O)NC1CCSC1=O` (stereo not given) the Potency was “inactive”.
For `CN(C)CCc1ccc(O)cc1`, the Potency was “inactive”.
In the case of `O=C(CC1NCCC[C@H]1O)Cn1cnc2cc(Br)c(Cl)cc2c1=O` (stereo not given in full), the Potency is reported as “inactive”.
With `CC1OC(C)OC(C)O1` (stereo not given) the Potency was “inactive”.
For `c1ccc2c(c1)sc1ccccc12`, the Potency was “inactive”.
`O=C(Oc1ccc([N+](=O)[O-])cc1)N1CCN(Cc2cccc(Oc3ccccc3)c2)CC1` was tested, and the Potency was “inactive”.
`O=C(O)C(Cl)Cl` was tested, and the Potency was “inactive”.
In the case of `C=CCN1CC[C@]23c4c5ccc(O)c4O[C@H]2C(=O)CC[C@@]3(O)[C@H]1C5`, the Potency is reported as “inactive”.
With `CCC1(C2=NCCN2)Cc2ccccc2O1` (stereo not given) the Potency was “inactive”.
With `C=CCN1CCC23c4c5ccc(O)c4O[C@H]2C(=O)CC[C@@]3(O)C1C5` (stereo not given in full) the Potency was “inactive”.
In the case of `CN1C(=O)COc2c(C(=O)NC3CN4CCC3CC4)cc(Cl)cc21` (stereo not given), the Potency is reported as “inactive”.
With `Oc1ccc(Cl)cc1` the Potency was “inactive”.
